The source of these data is PubChem BioAssay (NCI).

The structures appear in SMILES notation. This is part of a sample that, as a whole, favours compounds with a hit. Of some 83,000 tested, about 20% had one in any assay.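 96-well plates, one dose, 48 hours. Percent growth reported; active if below 10.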 Unmarked numbers belong to inactive results. Calls of active or inactive are those of the source.

Test systems include SR leukemia; RPMI-8226 leukemia; OVCAR-8 ovarian; OVCAR-5 ovarian; OVCAR-4 ovarian; SK-OV-3 ovarian; IGROV1 ovarian; OVCAR-3 ovarian; HS 578T breast; NCI/ADR-RES ovarian; T-47D breast; BT-549 breast; MDA-MB-435 melanoma; SW-620 colon; MCF7 breast; HCT-116 colon; HCC-2998 colon; KM12 colon.
Common to all, as to assay: NCI-60 one-dose screen, 48 h (100 = growth as untreated, 0 = no growth, -100 = all killed)
What all share (conditions): 10 µM unless noted

With `COc1ccc2c(c1)c(-c1nc(-c3ccc4ccccc4c3)cs1)cn2C`, the growth is 49.9% with SR leukemia; 102% in the test on RPMI-8226 leukemia; 95.3% with OVCAR-8 ovarian; 91.6% in the test on OVCAR-5 ovarian; 94.3% in the test with OVCAR-4 ovarian; 93% with SK-OV-3 ovarian. In addition, the growth is 85.9% in the test with IGROV1 ovarian; 96.2% with OVCAR-3 ovarian; 97% in the test with HS 578T breast; 98% in the test with NCI/ADR-RES ovarian; 58% in the test on T-47D breast; 89% in the test on BT-549 breast. Further, the growth with MDA-MB-435 melanoma is 70.1%; in the test with SW-620 colon, 73.4%; with MCF7 breast, 30.8%; in the test on HCT-116 colon it was 87.9%; in the test with HCC-2998 colon, 99.5%; in the test on KM12 colon, 67.4%.
Turning to `Oc1c(CN2CCC(N3CCOCC3)CC2)cc(Cc2cc(CN3CCC(N4CCOCC4)CC3)c(O)c3ncccc23)c2cccnc12`, the growth in the test on SR leukemia was 20%; in the test on RPMI-8226 leukemia it was 34.8%; in the test with OVCAR-8 ovarian, 19.6%; in the test with OVCAR-5 ovarian it was 47.3%; in the test on OVCAR-4 ovarian it was 15.4%; in the test with SK-OV-3 ovarian, 0.924% (active). Further, the growth in the test on IGROV1 ovarian was 25%; in the test on OVCAR-3 ovarian it was 19.6%; in the test with HS 578T breast, 58.9%; in the test with NCI/ADR-RES ovarian it was 40.7%; with T-47D breast, 21.5%; with BT-549 breast, 33.5%. The growth in the test on MDA-MB-435 melanoma was 20.3%; in the test on SW-620 colon, 28.2%; in the test on MCF7 breast, 5.06% (active); in the test with HCT-116 colon, 11.5%; with HCC-2998 colon, 0.162% (active); in the test with KM12 colon, 17.1%.
Take `COc1ccc(C/C(C)=C(\c2ccc(Cl)cc2)c2ccc(OCCN3CCCC3)cc2)cc1`: the growth in the test on SR leukemia is -14.2% (active); in the test with RPMI-8226 leukemia it was 13.9%; in the test with OVCAR-8 ovarian it was 91.1%; in the test on OVCAR-5 ovarian it was 68.9%; in the test on OVCAR-4 ovarian, 97.7%; in the test with SK-OV-3 ovarian, 101%. In addition, the growth with IGROV1 ovarian was 69%; with OVCAR-3 ovarian it was 93.1%; in the test on HS 578T breast, 70.4%; in the test with NCI/ADR-RES ovarian it was 87.8%; in the test on T-47D breast it was 56.6%; in the test on BT-549 breast it was 85.5%. Also, the growth with MDA-MB-435 melanoma was 89.4%; with SW-620 colon it was 75.2%; with MCF7 breast, 35.7%; with HCT-116 colon it was 78.9%; in the test on HCC-2998 colon it was 75.6%; with KM12 colon, 72.1%.
As for `O=c1cc(CNc2cc(F)cc(F)c2)c2ccc(I)cc2[nH]1`, the growth with SR leukemia is -0.446% (active); with RPMI-8226 leukemia it was 15.8%; in the test on OVCAR-8 ovarian, 53.5%; with OVCAR-5 ovarian, 64.3%; in the test on OVCAR-4 ovarian it was 60.2%; in the test with SK-OV-3 ovarian, 39%. The growth with IGROV1 ovarian is 45.9%; in the test on OVCAR-3 ovarian, 11.2%; with HS 578T breast it was 19.9%; in the test with NCI/ADR-RES ovarian, 26.3%; with T-47D breast, 35.8%; with BT-549 breast, 54.8%. Moreover, the growth in the test with MDA-MB-435 melanoma was -28.1% (active); with SW-620 colon, 19.1%; with MCF7 breast it was 21.9%; in the test with HCT-116 colon, 26.4%; in the test with HCC-2998 colon, 64.6%; in the test with KM12 colon it was 24.1%.
For the compound `CCCCCCCCCCCCCCCCCCOc1ccccc1CC(=O)NCC[N+](C)(C)C`, the growth was 21.3% in the test with SR leukemia; 17.9% in the test on RPMI-8226 leukemia; 41.7% in the test with OVCAR-8 ovarian; 14.6% in the test with OVCAR-5 ovarian; 46.7% in the test with OVCAR-4 ovarian; 84.9% in the test on SK-OV-3 ovarian. The growth in the test on IGROV1 ovarian is -49.7% (active); with OVCAR-3 ovarian it was 35%; in the test with HS 578T breast it was 61.8%; in the test on NCI/ADR-RES ovarian, 99.3%; with T-47D breast it was 73.2%; in the test on BT-549 breast it was 57.6%. In addition, the growth is 73.1% in the test with MDA-MB-435 melanoma; 45.1% in the test on SW-620 colon; 57.6% in the test with MCF7 breast; 45.2% in the test with HCT-116 colon; 29.9% with HCC-2998 colon; -27% (active) with KM12 colon.
For `CC12OC(CC(O)C1O)n1c3ccccc3c3c4c(c5c6ccccc6n2c5c31)C(=O)N(CCN1CCCC1)C4=O` (centres undefined), the growth is 2.44% (active) with SR leukemia; 1.17% (active) with RPMI-8226 leukemia; 26.3% in the test on OVCAR-8 ovarian; 41.4% in the test on OVCAR-5 ovarian; 27.9% in the test on OVCAR-4 ovarian; 10.4% with SK-OV-3 ovarian. The growth in the test with IGROV1 ovarian was 13.9%; in the test on OVCAR-3 ovarian it was 25.7%; with HS 578T breast, 41.1%; in the test on NCI/ADR-RES ovarian it was 46.4%; in the test with T-47D breast it was 21.9%; with BT-549 breast it was 52.9%. Also, the growth with MDA-MB-435 melanoma is 30.4%; with SW-620 colon, 13.9%; in the test with MCF7 breast, 2.15% (active); with HCT-116 colon, 13.4%; in the test on HCC-2998 colon it was 13.3%; in the test with KM12 colon it was 27.9%.
On to `CCN(CC)CCN1C(=O)c2c(c3c4ccccc4[nH]c3c3ccc4ccccc4c23)C1=O`, for which the growth with SR leukemia is -22.5% (active); in the test on RPMI-8226 leukemia, -33.1% (active); with OVCAR-8 ovarian, -29.1% (active); in the test with OVCAR-5 ovarian it was -85.8% (active); in the test on OVCAR-4 ovarian, -79.5% (active); in the test with SK-OV-3 ovarian it was 83.1%. The growth was 76.1% with IGROV1 ovarian; 109% with OVCAR-3 ovarian; 87.4% with HS 578T breast; -40.9% (active) in the test on NCI/ADR-RES ovarian; 48.7% in the test with T-47D breast; 84.5% in the test on BT-549 breast. Besides, the growth in the test with MDA-MB-435 melanoma was -84.8% (active); in the test with SW-620 colon, 4.79% (active); in the test with MCF7 breast it was -50.8% (active); in the test on HCT-116 colon it was 29.2%; with HCC-2998 colon, 85.5%; in the test on KM12 colon, -15.8% (active).
Regarding `COc1ccc(-c2cc(C(=O)N3N=C(c4ccc(N)cc4)CC3c3ccc(Cl)cc3)c3ccccc3n2)cc1` (centres undefined), the growth in the test on SR leukemia is 14.5%; in the test with RPMI-8226 leukemia, 16.2%; in the test with OVCAR-8 ovarian, 14.2%; in the test with OVCAR-5 ovarian, 51.6%; with OVCAR-4 ovarian, 59.6%; with SK-OV-3 ovarian, 21.6%. The growth is 43.9% with IGROV1 ovarian; 3.86% (active) in the test on OVCAR-3 ovarian; 16.4% in the test on HS 578T breast; 25.5% in the test on NCI/ADR-RES ovarian; 47.4% in the test with T-47D breast; 8.43% (active) in the test on BT-549 breast. Moreover, the growth with MDA-MB-435 melanoma is -12.9% (active); in the test with SW-620 colon it was 29.2%; in the test with MCF7 breast, 13.9%; in the test with HCT-116 colon it was 15.6%; with HCC-2998 colon it was 21.5%; in the test on KM12 colon, 20.7%.
